Results on 7 compounds are retold here after PubChem BioAssay (NCATS).

Where “and” joins values, the source holds several entries; their conditions need not be identical. Equal values may be shown once. Results filed as inconclusive are left out. Calls of active or inactive are those of the source. Unless noted, calls follow the shape of the dose curve; as a rule, active = well fitted curve in the direction sought with a large enough effect; inconclusive = small, poorly fitted or top-dose-only effect, or another doubt; inactive = no such curve, though single readings can be large; an effect the other way counts as inactive or inconclusive.

Test [1] in a line: qHTS profiling of the MIPE4 collection as inhibitors of Plasmodium falciparum (DD2) proliferation (Rep 2) (AID 743346; call rule not given here). The conditions noted are these: P. falciparum Dd2 in erythrocytes, SYBR Green DNA, 72 h; at 28.5 µM unless noted. The gist of the method:
(§1)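 Parasite DNA was quantified by SYBR Green I fluorescence (ex 485, em 535 nm) after overnight lysis in saponin/Triton buffer at room temperature. Cultures at 0.3% parasitemia and 2.5% hematocrit were first exposed to compound for 72 h at 37 C; signals were normalised to artemisinin (0.29 uM) and vehicle wells.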

Test [2] can be described thus: qHTS profiling of the MIPE4 collection as inhibitors of Plasmodium falciparum (HB3) proliferation (AID 743347; call rule not given here;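 also: plate controls were DMSO vehicle wells for no effect and artemisinin wells for full effect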). The conditions noted are these: P. falciparum HB3 in erythrocytes, SYBR Green DNA, 72 h; at 28.5 µM unless noted. The method, boiled down: as §1
The nature of test [3]: High-throughput drug toxicity screening in the BPDCN cell line Gen2.2 (AID 1224824; call rule not given here;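 also: cells exposed to compounds for 48 h before reading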). The conditions noted are these: Gen2.2 BPDCN cells; at 45.8 µM (top of the series) unless noted. The gist of the method:
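CellTiter-Glo luminescence read after 48 h compound exposure at 37 C defines viability; percent activity set with DMSO as 100% and bortezomib (9.2 uM final) as 0%. 500 exponentially growing cells per well, RPMI plus 10% FBS.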

A short description of test [4]: High-throughput drug toxicity screening in the BPDCN cell line Cal-1 (AID 1224825; call rule not given here). The settings on record: Cal-1 BPDCN cell viability, qHTS; at 45.8 µM (top of the series) unless noted. The gist of the method:
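Viability of the BPDCN line Cal-1 is measured as ATP-based luminescence (CellTiter-Glo) following 48 h incubation with compounds. Percent activity uses DMSO-treated wells as 100% and 9.2 uM bortezomib as 0%.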
(Quantitative high-throughput screening tests each substance at several concentrations.)

Test [5] is described as follows: qHTS assay for measurement of the activity of small molecule inhibitors on Zika virus induced Caspase-3 activity in human iPSC derived neural progenitor cells (hNPCs) (AID 1224857). Also: % of control where 0% means no effect; nearly all actives have a fitted effect of over 65% in size. The method, boiled down: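 Zika virus (2 FFU/cell) infection of human iPSC-derived NPCs, 6 h, following 1 h compound preincubation. Read-out: Caspase-Glo 3/7 luminescence.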
Test [6] in a line: qHTS assay for measurement of the activity of small molecule inhibitors on Zika virus induced Caspase-3 activity in human astrocytoma cells (AID 1224859).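 Also: plate controls were ZIKV-infected untreated cells for no effect and uninfected cells for full effect.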 The gist of the method: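 Caspase activation in ZIKV-infected SNB-19 cells (2 FFU/cell, 6 h) measured by Caspase-Glo 3/7 luminescence after 30 min RT; compound pre-incubated 1 h; normalised to uninfected and infected controls.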

A short description of test [7]: qHTS Screen of the MIPE 4.0 Collection Against Ewings Sarcoma (RDES) (AID 1259252). Also: nearly all actives have a fitted effect of over 35% in size. Also: potency is read from the fitted curve at half-maximal effect. The method, boiled down:
(§2)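 Here, cells in 5% FBS RPMI were exposed for two days (48 h) to compound dilutions added four hours after plating. ATP-based CellTiter-Glo luminescence measured viability, normalized to vehicle and no-cell blanks.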

Test [8] is described as follows: qHTS Screen of the MIPE 4.0 Collection Against Ewings Sarcoma (TC71) (AID 1259253). Also: nearly all actives have a fitted effect of over 40% in size. Also: potency is read from the fitted curve at half-maximal effect. The method, boiled down:
as §2

Test [9] can be described thus: qHTS Screen of the MIPE 4.0 Collection Against Ewings Sarcoma (EW8) (AID 1259255). Also: nearly all actives have a fitted effect of over 35% in size. Also: potency is read from the fitted curve at half-maximal effect.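 As to viability: 100% = DMSO-treated cells and 0% = medium-only wells without cells.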 The gist of the method: as §2
Test [10] is described as follows: qHTS Screen of the MIPE 4.0 Collection Against Ewings Sarcoma (TC32) (AID 1259256). Also: nearly all actives have a fitted effect of over 45% in size. Also: potency is read from the fitted curve at half-maximal effect. The gist of the method: as §2
The nature of test [11]: qHTS assay to identify small molecule inhibitors of chordoma cells - UCH-1 (AID 1259355). Also: nearly all actives have a fitted effect of over 55% in size. Also: potency is read from the fitted curve at half-maximal effect. The gist of the method:
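A 48hr growth-inhibition format: each drug tested at 15 concentrations together with added auranofin, camptothecin, doxorubicin, rubitecan and topotecan, with cell viability quantified as CellTiter-Glo luminescence.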

The nature of test [12]: qHTS assay to identify small molecule inhibitors of chordoma cells - UCH-2 (AID 1259356). Also: potency is read from the fitted curve at half-maximal effect.
A short description of test [13]: P-glycoprotein substrates identified in KB-8-5-11 adenocarcinoma cell line, qHTS therapeutic library screen (AID 1346987). Also: nearly all actives have a fitted effect of over 65% in size. Also: potency is read from the fitted curve at half-maximal effect. The method, boiled down:
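Luminescence from CellTiter-Glo, read 5 min after addition, quantified survival of KB-8-5-11 (P-gp-overexpressing) cells exposed to compounds for 72 h. AC50 was derived from concentration-response curves.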

Test [14] in a line: P-glycoprotein substrates identified in KB-3-1 adenocarcinoma cell line, qHTS therapeutic library screen (AID 1346986). Also: nearly all actives have a fitted effect of over 60% in size. The conditions noted are these: KB-3-1 parental cells viability, CellTiter-Glo, 72 h; at 44.5 µM (top of the series). The gist of the method: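 72 h cell-killing screen, 500 cells/well, CellTiter-Glo luminescence. Paired lines KB-3-1/KB-8-5-11; P-gp dependence checked by tariquidar co-treatment and HEK-293 MDR-19 versus empty-vector cells.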

For `CN(C)c1ccc(C(=C2C=CC(=[N+](C)C)C=C2)c2ccc(N(C)C)cc2)cc1`, the parasite growth, % of control (lower = inhibition) in [1] was 6.31%. In test [2], the growth, % of control is 2.46%. The cell viability, % of control (lower = more cytotoxic) in [3] stood at 1.19%. This compound also displayed a viability (% of control) in [4] of 1.42%. For the same compound, the Potency entry in [5], in test [6] and in test [10] was “inactive” throughout. Also, the Potency in test [7] is 372 nM (active); in test [8] it was 296 nM (active); in [9] it was 418 nM (active); in test [11], 22400 nM (active); in [12], 7300 nM (active); in [13], 8.2 µM (active) and 1.48 µM (active).

Regarding `C[C@@H]1C[C@H]2[C@@H]3CCC4=CC(=O)C=C[C@]4(C)[C@@]3(Cl)[C@@H](O)C[C@]2(C)[C@@]1(OC(=O)c1ccco1)C(=O)CCl`, the parasite growth, % of control (lower = inhibition) in [1] was 10.6%. Besides, the growth, % of control in [2] came out at 6.95%. Moreover, in test [3], the cell viability, % of control (lower = more cytotoxic) came out at 4.47%. The viability (% of control) in test [4] came out at 6.87%. Also, the Potency result in [5], in test [6], in [11], in test [12] and in test [13] was “inactive” each time. The Potency in test [7] is 3720 nM (active); in [8], 4690 nM (active); in test [9] it was 11800 nM (active); in test [10] it was 11800 nM (active).

For `Cc1noc(NS(=O)(=O)c2ccc(N)cc2)c1C`, the parasite growth, % of control (lower = inhibition) in test [1] came out at 103%. Moreover, in test [2], the growth, % of control stood at 98.2%. Besides, the cell viability, % of control (lower = more cytotoxic) in test [3] was 138%. The compound also registered a viability (% of control) in [4] of 96.8%. The Potency result in test [5], in test [6], in [7], in test [8], in [9] and in [10] was “inactive” in each case. For the same compound, the Potency result in test [12] and in test [13] was “inactive” each time. For the same compound, the result in [14] was inactive.

As for `CCc1c2c(nc3ccc(OC(=O)N4CCC(N5CCCCC5)CC4)cc13)-c1cc3c(c(=O)n1C2)COC(=O)[C@]3(O)CC`, in test [1], the parasite growth, % of control (lower = inhibition) was 67.7%. The growth, % of control in [2] amounted to 71.1%. For the same compound, the cell viability, % of control (lower = more cytotoxic) in test [3] is 21.9%. The same compound had a viability (% of control) in test [4] of 8.86%. Moreover, the Potency entry in test [5], in [6], in test [10], in test [11], in test [12] and in [13] was “inactive” throughout. Moreover, the Potency was 332 nM (active) in test [7], 332 nM (active) in [8] and 469 nM (active) in test [9].

On to `CCCCOc1ccc(CC(=O)NO)cc1`, for which the parasite growth, % of control (lower = inhibition) in [1] worked out at 16.4%. The compound also gave a growth, % of control in test [2] of 5.4%. In addition, the cell viability, % of control (lower = more cytotoxic) in test [3] came out at 37%. Further, the viability (% of control) in test [4] amounted to 29%. For the same compound, the Potency result in test [5], in test [6] and in test [12] was “inactive” in each case. For the same compound, the Potency was 6620 nM (active) in [7], 7430 nM (active) in test [8], 10500 nM (active) in test [9] and 5260 nM (active) in test [10]. The result in test [14] was inactive.

Consider `COc1c(N2CCNC(C)C2)c(F)cc2c(=O)c(C(=O)O)cn(C3CC3)c12` (stereo not given), for which the parasite growth, % of control (lower = inhibition) in [1] was determined as 23.4%. Also, the growth, % of control in test [2] is 21.7%. For the same compound, the cell viability, % of control (lower = more cytotoxic) in test [3] was determined as 111%. Besides, the viability (% of control) in test [4] was found to be 78%. Also, the Potency entry in test [5], in test [6], in test [7], in [8], in test [9] and in test [10] was “inactive” throughout. Moreover, the Potency result in test [11], in [12] and in test [13] was “inactive” throughout. Besides, in test [14], the outcome was inactive.

`COC(=O)Nc1nc2ccc(Sc3ccccc3)cc2[nH]1`: the parasite growth, % of control (lower = inhibition) in [1] worked out at 18.7%. This compound also gave a growth, % of control in test [2] of 102%. For the same compound, the cell viability, % of control (lower = more cytotoxic) in test [3] was 61%. This compound also showed a viability (% of control) in [4] of 18.7%. The Potency result in [5], in [6] and in test [12] was “inactive” each time. Moreover, the Potency in test [7] is 1660 nM (active); in test [8], 1660 nM (active); in test [9], 1320 nM (active); in test [10], 1180 nM (active); in [13], 495 nM (active) and 1.18 µM (active).
